Only some compounds are listed: those with a hit (about 2.4% of all), similar ones and a draw of the others.
CHT allo act: human CHT allosteric activation; Q9GZV3; CHT-expressing cells, membrane potential dye, choline EC20; stronger effect = higher value; LV-AA mutant CHT in HEK293 cells; B-score at 10 µM; 310,000 tested, 0.49% active; AID 488977;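 active means initial fluorescence not abnormally high and integrated response B-score, plate-corrected, over 3 SD above library mean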
CHT block: human CHT choline transport inhibition. Q9GZV3. CHT-expressing cells, membrane potential dye, choline response; stronger effect = lower value. B-score at 10 µM. 310,000 tested, 0.86% active. AID 488975;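 active means B-score over 3 SD under the library average, and starting fluorescence ratio not unusually high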;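 further: choline stimulus applied at its EC90 after an EC20 pre-addition; B-score computed on integrated fluorescence ratio after choline addition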
TMEM16A inh: mouse TMEM16A channel inhibition, primary screen. HEK293 TMEM16A/YFP iodide influx fluorescence, ionomycin. Q8BHY3. normalized B-score (activity score, 25-100; higher = stronger inhibition) at 10 µM. AID 588511. 310,000 tested, 1.2% active;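 active means ratio plate-corrected score three or more library SD toward inhibition, starting fluorescence score within five deviations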;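 further: score derived from kinetic fluorescence span divided by baseline fluorescence per well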
Target sequence (Q8BHY3 whole entry, looked up): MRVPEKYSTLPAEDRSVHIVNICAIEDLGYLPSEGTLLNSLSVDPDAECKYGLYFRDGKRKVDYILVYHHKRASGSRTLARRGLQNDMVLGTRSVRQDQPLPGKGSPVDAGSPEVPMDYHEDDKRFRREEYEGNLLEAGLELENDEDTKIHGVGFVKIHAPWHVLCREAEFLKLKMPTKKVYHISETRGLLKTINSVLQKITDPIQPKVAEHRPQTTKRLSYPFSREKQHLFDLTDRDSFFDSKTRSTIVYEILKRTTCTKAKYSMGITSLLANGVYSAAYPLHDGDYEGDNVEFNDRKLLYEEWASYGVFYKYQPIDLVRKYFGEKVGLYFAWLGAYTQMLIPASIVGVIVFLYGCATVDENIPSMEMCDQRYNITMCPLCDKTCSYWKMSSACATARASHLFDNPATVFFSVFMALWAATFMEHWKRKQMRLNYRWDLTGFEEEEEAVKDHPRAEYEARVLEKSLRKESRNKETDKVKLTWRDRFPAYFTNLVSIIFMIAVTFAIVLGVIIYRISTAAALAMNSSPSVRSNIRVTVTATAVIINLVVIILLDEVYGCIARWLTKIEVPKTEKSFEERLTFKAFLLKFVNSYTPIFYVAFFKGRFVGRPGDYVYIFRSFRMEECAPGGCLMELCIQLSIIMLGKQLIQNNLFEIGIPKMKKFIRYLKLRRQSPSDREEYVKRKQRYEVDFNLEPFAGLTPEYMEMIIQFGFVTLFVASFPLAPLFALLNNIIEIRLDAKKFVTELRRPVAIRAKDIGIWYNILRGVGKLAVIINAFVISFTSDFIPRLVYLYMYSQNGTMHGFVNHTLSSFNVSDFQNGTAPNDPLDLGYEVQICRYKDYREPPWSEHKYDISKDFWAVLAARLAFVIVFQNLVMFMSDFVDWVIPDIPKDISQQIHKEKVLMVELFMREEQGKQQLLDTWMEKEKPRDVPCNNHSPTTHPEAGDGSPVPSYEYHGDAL
TMEM16A act: activators or potentiators of mouse TMEM16A chloride channel | Q8BHY3 | HEK293 TMEM16A/YFP-H148Q/I152L, iodide quench fluorescence; stronger effect = lower value | B-score at 10 µM | 340,000 tested, 0.3% active;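 active means fluorescence-ratio B-score plate-corrected deviation score at least 3 library SD below zero, with starting fluorescence score within 5 deviations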;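 further: channel opened by trigger with iodide after compound preincubation; score built on the fluorescence ratio of max minus min over baseline; more negative score means more quench and so TMEM16A activation or potentiation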
CHT block conf: human CHT inhibition, confirmatory screen; shares compounds with CHT block; CHT-expressing cells, choline membrane potential dye; LV-to-AA substituted CHT, HEK293 cells; CHT activity remaining % of control (stronger effect = lower value), % at 10 µM; 2,400 tested, 70% active;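 active means choline transporter activity left, mean of duplicates at 10 µM, below buffer-only control mean minus 3 SD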;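 further: depolarization triggered by choline at its EC90 following an EC20 pre-addition; 0% = hemicholinium-3 full block and 100% = buffer-only control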
HEK293 MPD ctr: counter-screen for CHT inhibitors: effect in parental HEK293 cells. shares compounds with CHT block. membrane potential dye, choline response; active = decrease or increase beyond buffer ±3SD. membrane potential ratio readout (active if shifted either direction beyond buffer ±3SD; no single direction) at 10 µM. 2,400 tested, 4% active;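 further: parental cells lack the transporter so any hit is non-specific; ratio is peak minus trough fluorescence over baseline after EC90 choline challenge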
An asterisk follows results filed as active; i = inactive; . = no result given.

SMILES	CHT allo act	CHT block	TMEM16A inh	TMEM16A act	CHT block conf	HEK293 MPD ctr
Cc1noc(C)c1S(=O)(=O)Nc1ccccc1Oc1ccccc1	i	-13*	i	i	i	i
Cc1[nH]c2ccccc2c1N=Nc1c(C)n(C)n(-c2ccccc2)c1=O	i	-13.2*	i	i	i	i
COc1ccccc1C(=O)NCC(=O)NCC1(N2CCCCC2)CCCCC1	i	i	i	i	.	.
CC1=NN(c2cccc(Cl)c2)C(=O)C1	i	i	i	i	i	i
O=C(NCCCn1ccnc1)/C(=C\c1ccc(Br)cc1)NC(=O)c1ccccc1	i	-4.97*	i	i	59.4%*	i
O=C(NCC(c1ccco1)N1CCCC1)c1cc(S(=O)(=O)N2CCCCC2)ccc1Cl (stereo not given)	.	.	.	i	.	.
CCc1ccc(NC(=O)c2ccc(F)c(S(=O)(=O)N(CC)c3ccccc3)c2)cc1	i	i	i	i	.	.
Cc1[nH]n2c(=O)cc(C(C)C)nc2c1-c1ccccc1	i	-5.17*	i	i	i	i
CCOc1cc(NC(=S)Nc2cccc(OC)c2)c(OCC)cc1NC(=O)C(C)C	i	i	i	i	.	.
CCCCc1cc(=O)oc2cc(O)cc(O)c12	i	-7.91*	i	i	39.8%*	i
NS(=O)(=O)c1ccc(Nc2ccc3cc(S(=O)(=O)N4CCCCC4)ccc3n2)cc1	i	i	i	i	.	.
CCOc1nc(-c2ccccc2)ncc1Oc1ccccc1	i	-5.03*	i	i	i	i
COc1ccc(-c2ccc(-c3noc(-c4ccccc4OC)n3)c(OC)n2)cc1	i	-5.03*	i	i	i	i
Cc1ccccc1C=O	.	.	.	i	.	.
CC(C)NCC(O)c1ccc(O)c(O)c1 (stereo not given)	i	-6.43*	i	i	30.2%*	i
COc1cccc(/C=C2\SC(=S)N(NC(=O)c3ccncc3)C2=O)c1	i	-8.67*	i	i	5.2%*	i
Cc1cc(C)n2nc(SCc3nnc(SCc4ccccc4)s3)nc2n1	i	-6.05*	i	i	i	i
CCOC(=O)c1cccc(NC(=O)CCS(=O)(=O)c2cccc3nsnc23)c1	i	-8.26*	i	i	35.9%*	i
CC(C)c1cc(C(=O)NNC(=S)NC2CCCCC2)cs1	i	-5.55*	i	i	66.2%*	i
Cc1noc(C)c1COC(=O)c1cnc(Cl)c(Cl)c1	i	-6.94*	i	i	47.3%*	i
Cc1ccc(NC(=S)Nc2ccc(F)cc2)cc1C	i	-8.83*	i	i	65.0%*	i
Cc1ccc(C)c(NC(=O)c2cc(C)nc3ccccc23)c1	i	i	i	i	.	.
Cc1ccc(N2C(=O)N(CC(=O)Nc3ccc(C)cc3C)C(=O)C2C)cc1 (stereo not given)	i	i	i	i	.	.
O=C(CN1CCN(C2CCCCC2)CC1)NCCC1=CCCCC1	i	i	i	i	.	.
NC(=O)C1(N2CCCCC2)CCN(C(=S)Nc2ccccc2)CC1	i	i	i	i	.	.
N#Cc1ccc(S(=O)(=O)N2CCCN(c3nc4ccc(Cl)cc4s3)CC2)cc1	i	i	i	i	.	.
COCCCN=C1NN=C(c2cc(C)n(-c3ccccc3F)c2C)CS1	i	-6.53*	i	i	32.7%*	i
CN(Cc1nc(-c2cccnc2)no1)S(=O)(=O)c1ccc(Br)cc1	i	-5.66*	i	i	61.9%*	i
S=C(NCc1ccc(Cl)cc1)Nc1ccc(Cl)cc1Cl	i	i	i	i	.	.
